Measurements from PubChem BioAssay AID1259343 (VanderVen Lab, College of Veterinary Medicine, Cornell …, 2017).
Several values for one entry are separate records, joined by “and”; a condition that tells them apart may be missing. Identical values can stand only once. The whole screen tested about 6,200 compounds, of which about 2,900 (47%) were called active. No stated cut-off is given here; in the data, active means inhibition above about 50%; inactive means the rest. So high a share suggests a set chosen from earlier hits. The list shows a part of the results. Some structures have more than one record in an assay (separate samples or runs), and their calls can disagree.

test: Mycobacterium tuberculosis growth inhibition, primary screen (AID 1259343); conditions: inhibition: at 10 µM, stronger effect = higher value; outcome: 10 uM

Row | Structure (SMILES) | inhibition
1 | N#CCc1cccc(C(=O)Nc2cc(F)cc(N3CCCC3)c2)c1 | 84.4% (active)
2 | COc1ccccc1C(=O)Nc1ccc2c(c1)CN(Cc1c[nH]c3ccccc13)CC2 | 45.8% (inactive)
3 | O=C(Nc1ccc(N2CCCCC2)cc1)c1ccc(Cl)s1 | 94% (active)
4 | CC1=Nn2cc(-c3ccccc3)nc2SC1c1ccccc1 (stereo not drawn) | 20.8% (inactive)
5 | Cc1cc(=O)[nH]c(-n2nc(C)cc2NC(=O)c2cc(C(F)(F)F)cc(C(F)(F)F)c2)n1 | 98.3% (active)
6 | CN1CCCc2cc(NC(=O)NCCC(=O)NC3CCCC3)ccc21 | 0.23% (inactive)
7 | C=CCSc1nnc(-c2cc(Br)ccc2N)c(=O)[nH]1 | 76.5% (active)
8 | COc1ccc(C2NC(=O)NC(C)=C2C(=O)OCc2ccccc2)c(OC)c1 (stereo not drawn) | -11.8% (inactive)
9 | CC(C)CN(CC(=O)Nc1nc(CC(=O)NCc2ccc(F)cc2)cs1)C(=O)c1ccc(Cl)cc1 | -3.41% (inactive)
10 | COc1ccc(-c2nnn(CC(=O)Nc3ccc(C)c(F)c3)n2)cc1OC | 86.6% (active)
11 | CCOCCC1(C(=O)Nc2ccc(CC)cc2)CCC1 | 75.8% (active)
12 | Cc1cc(C)n(C(C)CNS(=O)(=O)c2ccc(Cl)cc2)n1 (stereo not drawn) | inactive
13 | CSc1nc(NCC(C)C)c2cnn(CCNC(=O)CC(C)C)c2n1 | -2.36% (inactive)
14 | CC(C)(C)c1ccc(C(O)c2ncc(-c3ccccc3)[nH]2)cc1 (stereo not drawn) | 13.8% (inactive)
15 | NC(=O)Cc1csc(Nc2ccc(OC(F)(F)F)cc2)n1 | 73.5% (active)
16 | O=C(Nc1ncnc2c1CCC2)c1nc2ccccc2s1 | 93.3% (active)
17 | Cc1ccc(OCc2cc(C(=O)NCCc3ccc(C(F)(F)F)cc3)no2)cn1 | 68.3% (active)
18 | CC(C)(CNC(=O)c1ccccn1)c1ccccc1 | 65.7% (active)
19 | Nc1nc(-c2ccc(F)cc2)cs1 | 90.4% (active)
20 | CC(C)N1C(=O)C(=Cc2ccc(O)cc2)SC1=S | 36.9% (inactive)
21 | O=C(Nc1ccccc1OCCCc1ccccc1)C1CCOC1 (stereo not drawn) | 83% (active)

Row | Structure (SMILES) | inhibition
22 | CCc1nc(C)c(C(=O)Nc2ccc(CCC(F)(F)F)cc2)s1 | 66.2% (active)
23 | CC(C)(C)OC(=O)Nc1ccc(Nc2cc(-c3ccc(F)c(F)c3)ncn2)cc1 | 16.4% (inactive)
24 | CC(=NNC(=S)NC(C)C)c1ccc(C(C)(C)C)cc1 | 5.89% (inactive)
25 | NC(=O)C1CCN(C(=O)c2ccc(-c3cccc(Cl)c3Cl)o2)CC1 | 57.6% (active)
26 | CC(C)N(C(=O)/C=C/c1c(Cl)cccc1Cl)C(C)C | 47.8% (inactive)
27 | Cc1ccc(F)c(OCC2CN(CC(C)O)CCO2)c1 (stereo not drawn) | 102% (active)
28 | O=C(Cn1ccc(=O)[nH]c1=O)NNc1ccc(Cl)c(Cl)c1 | 97.2% (active)
29 | CC(C)C1=CC2=CC[C@H]3[C@](C)(CO)CCC[C@]3(C)C2CC1 (stereo partly drawn) | 82.5% (active)
30 | CCCc1cc(=O)n2[nH]c(C)c(-c3ccccc3)c2n1 | 78.8% (active) and -6.08% (inactive)
31 | O=C(COc1c(F)c(F)cc(F)c1F)c1ccc[nH]1 | 65.2% (active)
32 | O=C(O)c1csc(-c2cnn(-c3ccccc3)n2)n1 | 33.6% (inactive)
33 | c1cc2c3c(cccc3c1)/C(=N/OCC1CO1)C2 (stereo not drawn) | 101% (active)
34 | O=S(N1CCc2ccccc2C1)C12CC3CC(CC(C3)C1)C2 (stereo not drawn) | 80.3% (active)
35 | COc1ccc(-c2ccc(C(=O)NS(C)(=O)=O)c(F)c2)c(F)c1 | 55.6% (active)
36 | CC(NS(=O)(=O)c1ccc(Cl)cc1)C1CC2CCC1C2 (stereo not drawn) | -15.9% (inactive)
37 | Cn1nc(C(=O)NCC23CC4CC(CC(C4)C2)C3)ccc1=O | 77.1% (active)
38 | COc1ccc(C(=O)N(C)c2nnc(C34CC5CC(CC(C5)C3)C4)s2)c(OC)c1 | 29.9% (inactive)
39 | FC(F)(F)c1nnc2ccc(NCCC3CCCC3)nn12 | 18% (inactive)
40 | c1cnc(Sc2ccc3ccccc3c2)nc1 | 32.8% (inactive)
41 | Cc1cc(C)n2c(NCc3ccccc3)c(-c3ccc(Cl)cc3)nc2c1 | 51.4% (active)
42 | Fc1ccc(C2C=C3Oc4ccccc4N=C3NN2)cc1 (stereo not drawn) | 92.6% (active)

Row | Structure (SMILES) | inhibition
43 | O=C(Nc1ccccc1)c1cccn(OCc2ccccc2F)c1=O | 32.1% (inactive)
44 | O=C(O)c1cnc(/C=C/c2cc(Br)cs2)s1 | -34.7% (inactive)
45 | O=S(=O)(N1CCN(c2ccccc2)CC1)C(F)(F)C(F)(F)C(F)(F)C(F)(F)F | 21.4% (inactive)
46 | C=CCc1c(C)nc2c(-c3cccc(Cl)c3)c(C)[nH]n2c1=O | 99.8% (active)
47 | Fc1ccc(-c2noc3nc(NC4CC4)ccc23)cc1 | 92.9% (active)
48 | CC(NC(=O)c1ccc([N+](=O)[O-])o1)C12CC3CC(CC(C3)C1)C2 (stereo not drawn) | 106% (active)
49 | Cc1ccc(Sc2cncc3sc(C(N)=O)cc23)cc1 | 68% (active)
50 | CCCOC(=O)c1ccc(NC(=O)c2cc(CCC)[nH]n2)cc1 | 65% (active)
51 | COc1ccc(CC(=O)Nc2cc(C)nn2-c2nc3c(c(=O)[nH]2)CCC3)cc1OC | 101% (active)
52 | CNC(=O)c1cccc(N2CCC(c3ccccc3OC)C2)n1 (stereo not drawn) | 20.6% (inactive)
53 | COc1ccc(S(=O)(=O)NCCC(C)C)cc1 | 3.91% (inactive)
54 | COc1ccc(C)cc1-c1csc(NC(=O)C(C)C)n1 | 11.6% (inactive)
55 | CC(c1ccc(F)cc1)N(C)C(=O)CN1CC(O)CC1c1cc(F)ccc1F (stereo not drawn) | 84% (active)
56 | O=C(Nc1cccc(-c2ccc(F)cc2)c1)C1CCCN(Cc2cccnc2)C1 (stereo not drawn) | 47.1% (inactive)
57 | CC(=O)Nc1ccc(OCc2cccc(C(F)(F)F)c2)cc1 | 57.6% (active)
58 | O=c1[nH]c2ccccc2n1CCCSc1nnc(COc2ccccc2Cl)o1 | 42.5% (inactive)
59 | CCOC(=O)c1c(C)[nH]c(C(=O)OCC(=O)C23CC4CC(CC(C4)C2)C3)c1C | -59.8% (inactive)
60 | CCN(C(=O)c1ccc2c(=O)n(CC)c(=O)[nH]c2c1)c1ccccc1C | -22.1% (inactive)
61 | CCOC(=O)C1(CCCc2ccccc2)CCN(C(=O)CC2=CCCCC2)CC1 | 16.7% (inactive)
62 | CC(C)(C)NC(=O)COc1ccc2oc3c(c2c1)CCCC3 | 31.6% (inactive)
63 | N#Cc1ccccc1-c1ccc(COc2coc(CN3CCN(C(=O)c4ccc([N+](=O)[O-])o4)CC3)cc2=O)cc1 | 102% (active)
